This is part of a sample that, as a whole, favours compounds with a hit. Of some 83,000 tested, about 20% had one in any assay.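 The test compound was applied at a single concentration to cells in 96-well plates for 48 hours, and percent growth was recorded.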 Calls of active or inactive are those of the source.

This test concerns MOLT-4 leukemia. Kind of test: NCI-60 one-dose screen, 48 h (100 = growth as untreated, 0 = no growth, -100 = all killed). To be noted: 10 µM unless noted. As for the experimental part:
Growth inhibition of the MOLT-4 human tumor cell line is measured as a screen for anti-cancer activity. Cells are grown in 96 well plates and exposed to the test compound for 48 hours. Compounds are tested at a single concentration, which is 10^-5 M for most compounds. The reported endpoint is percent growth (GI% or GIPRCNT), where numbers from 0 - 100% represent growth inhibition, and numbers from -100% - 0 represent cell death. For example, a value of 40 represents 60% growth inhibition. A value of 0 means no net growth occurred over the course of the experiment. A value of -40 indicates 40% of cells at the beginning of the experiment died by the end of the experiment. A value of -100 means all cells are dead at the end of the experiment.
NCI-60 Human Tumor Cell Lines Screen was performed using the standard one-dose NCI protocol, which is described in more detail at https://dtp.cancer.gov/discovery_development/nci-60/default.htm.
Compounds with GIPRCNT values below 10 were considered active. Activity score was based on GIPRCNT using the following formula: […]
Score is 0 for GIPRCNT values of 100 or above, 50 for GIPRCNT values of 0, and 100 for GIPRCNT values of -100.
As to `CC(=O)c1cc(C(=O)c2ccc3c(c2)Sc2ccccc2N3)c2c(C)cccn12`, the growth is 12% (inactive).

For the compound `COc1cc(C(=O)/C=C/c2cn(-c3ccccc3)nc2-c2cccc(Nc3ccnc4cc(Cl)ccc34)c2)cc(OC)c1OC`, the growth was 63.3% (inactive).

For `CN(C)CCOc1nc2c3ccncc3cc(-c3cccc(Cl)c3)c2c2cnccc12`, the growth is -14.7% (active). Regarding `Cc1cc(C)c2c(n1)sc1c(Nc3ccc(O)cc3)ncnc12`, the growth is 14.3% (inactive).

In the case of `CC(C)N1CCN(c2ccncc2S(=O)(=O)N2CCN(C)CC2)CC1`, the growth was 104% (inactive). With `COc1ccc(NC(=O)/C=C/c2ccc(Cl)c(Cl)c2)cn1`, the growth was 44.4% (inactive). On to `CCCCCCCCCCCC1=NC(C)(C)CN1C(C)(C)CO`, for which the growth was 74% (inactive).

Consider `CCCCCCCCCCCCCCCCS(=O)(=O)Nc1cc(C(=O)NN)cc(C(=O)NN)c1`, for which the growth is 21.5% (inactive). As for `CC(=O)c1c(O)c(C)c(O)c2c1OC1=CC(=O)/C(=C(/C)N)C(=O)C12C` (stereo not given), the figure is 73.3% (inactive); as for `N=c1n(Cc2ccccc2)c(N)cc(=O)n1Cc1ccccc1`, -28.6% (active).

As for `CC[C@H](Nc1nc(C)nc(N)c1C#N)c1nc2cccc(NCc3ccc(C(=O)NO)cc3)c2c(=O)n1-c1ccccc1`, the growth was 2.8% (active). The result for `CCSc1ccc([C@@H]2[C@@H](N)C(=O)N2c2cc(OC)c(OC)c(OC)c2)cc1` reads 13.1% (inactive). With `COc1ccc(C(=O)C(C#N)c2cc(OC)c(OC)c(OC)c2)cc1` (stereo not given), the growth is 88% (inactive). With `CCN(CC)CCNc1c(C)cc(CO)c(Cl)c1C`, the growth was 93% (inactive).

Consider `COc1ccc2c(c1)CCCC21C(=O)Nc2ccccc21` (stereo not given), for which the growth was 76.2% (inactive). Regarding `COc1ccc(-c2nsc3c2NC(=O)CC3c2ccc3c(c2)OCO3)cc1` (stereo not given), the growth is 18.4% (inactive). As for `C#CC[C@@H]1C[C@]2(C)[C@H]3CC=C4[C@H]5[C@@H](C)[C@H](C)CC[C@]5(C(=O)NCCCCCCCCN)CC[C@@]4(C)[C@]3(C)CC[C@H]2C(C)(C)[C@H]1OC(C)=O`, the figure is -19.8% (active); as for `CCOC(=O)Nc1ccc2nc(-c3cscn3)[nH]c2c1`, 49.9% (inactive); as for `CCCc1n(Cc2ccc3ccccc3n2)cc[n+]1Cc1ccc2ccccc2c1`, -1.31% (active). As for `CCN(CC)Cc1cc(Nc2ccnc3cc(Cl)ccc23)cc(-c2ccc(Cl)cc2)c1O`, the figure is 24% (inactive); as for `O=C1/C(=C\c2cccn2Cc2ccc(F)cc2)c2ccccc2N1c1c(Cl)cccc1Cl`, 74.1% (inactive); as for `Cc1c(O)c(=O)n(-c2ccccc2)n1C`, 84.2% (inactive). As for `COc1cc2c(cc1OC)C(=O)OC2`, the figure is 104% (inactive); as for `COc1ccc(/C=C/C(=O)c2ccc(NC(=O)CSc3nnc(-c4ccc(Cl)cc4)n3-c3ccccc3)cc2)cc1`, 65.5% (inactive); as for `CCCc1cc2c(cc1CN(Cc1cc3c(cc1CCC)OCO3)C(=N)OCC)OCO2`, 93.5% (inactive).

`NC(=S)N/N=C(/c1cccs1)C1CC1`: the growth is 29.2% (inactive). On to `COc1ccc(/C=C2\CCCC3=C2N=C2SC(C)=NN2C3c2ccc(OC)c(OC)c2)cc1OC` (stereo not given), for which the growth is 27.7% (inactive).

Consider `CCCCCCCCCCCCCCCCCC1=NC(C)(C)CN1C(C)(C)CO`, for which the growth is -55.2% (active).

With `Cc1cccc(C(=O)O)n1`, the growth is 94.2% (inactive). As for `C#CC[C@@H]1C[C@]2(C)[C@H]3CC=C4[C@H]5CC(C)(C)CC[C@]5(C(=O)NCCCCN)CC[C@@]4(C)[C@]3(C)CC[C@H]2C(C)(C)[C@H]1OC(C)=O`, the figure is 12.2% (inactive). Turning to `COc1cc(/C=C/C(=O)c2c(C)nc3ccccc3c2C)ccc1OCCCOc1cc2c(cc1OC)C(=O)N1CCC[C@H]1C=N2`, the growth is -25.5% (active). The result for `C=CCn1c(SCC(=O)Nc2ccc(/C(C)=N\O)cc2)nnc1-c1cc(-c2ccc(Cl)cc2)nc2ccccc12` reads -25.3% (active); that for `O=C(C(Br)C(Br)c1ccccc1)C(Br)C(Br)c1ccccc1` (stereo not given), -43.4% (active). As to `COc1ccc(/C(=C\c2cc(OC)c(OC)c(OC)c2)C(=O)N2CCCNCC2)cc1`, the growth is 94.7% (inactive). On to `COC(=O)C1(C)COP(=O)(NC23CC4CC(CC(C4)C2)C3)OC1` (stereo not given), for which the growth was 109% (inactive). As for `O=C(/C=C/c1ccccc1)C(Br)C(Br)c1ccccc1` (stereo not given), the growth was -25% (active).

As to `COC(=O)c1cc(Cl)cc([N+](=O)[O-])c1O`, the growth was 61.6% (inactive).

Regarding `O=C(CI)NCCNc1cccc2c(S(=O)(=O)O)cccc12`, the growth is 98.3% (inactive). Consider `CCSc1ccc([C@@H]2[C@@H](O)C(=O)N2c2cc(OC)c(OC)c(OC)c2)cc1`, for which the growth was 10.8% (inactive). As to `CCOC(=O)NNc1cccc(Cl)c1`, the growth was 113% (inactive).

Source of the values: PubChem BioAssay (NCI).
